# Assay outcomes from PubChem.
# FLuc modulator = firefly luciferase modulation, counter-screen for miR-21 project. purified FLuc, Km substrates, luminescence inhibition. Potency, µM (titrated, usually from 57.5 µM), for inactives: top-dose activity change, negative = inhibition, most hits filed as inhibitors. 360,000 compounds, 6.9% hits;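 further: plate controls were vehicle for no effect and reference inhibitor for full effect; nearly all actives have a fitted effect of over 55% in size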
# Target sequence (P08659 whole entry, looked up): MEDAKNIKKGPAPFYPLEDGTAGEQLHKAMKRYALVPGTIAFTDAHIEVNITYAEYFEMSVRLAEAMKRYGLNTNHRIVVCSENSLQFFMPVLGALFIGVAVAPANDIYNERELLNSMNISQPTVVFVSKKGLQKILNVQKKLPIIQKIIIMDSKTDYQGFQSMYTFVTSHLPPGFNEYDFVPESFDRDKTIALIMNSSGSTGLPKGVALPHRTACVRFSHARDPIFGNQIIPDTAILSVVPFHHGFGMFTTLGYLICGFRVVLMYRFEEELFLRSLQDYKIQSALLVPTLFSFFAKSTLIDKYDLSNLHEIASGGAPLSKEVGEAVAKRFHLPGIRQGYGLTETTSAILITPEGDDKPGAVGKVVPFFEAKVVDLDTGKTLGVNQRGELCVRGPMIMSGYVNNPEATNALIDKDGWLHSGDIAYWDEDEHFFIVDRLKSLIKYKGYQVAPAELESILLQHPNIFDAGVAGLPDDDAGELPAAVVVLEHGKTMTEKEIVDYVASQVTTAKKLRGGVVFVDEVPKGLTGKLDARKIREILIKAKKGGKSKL
#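 Purified P. pyralis luciferase, 10 nM final, with Km-level 10 uM D-luciferin and 10 uM ATP in 50 mM Tris acetate pH 7.5, 10 mM Mg acetate, 0.01% Tween-20, 0.05% BSA; 6-point qHTS titration about 60 µM downward; luminescence read.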
# SMN2 splice enh = SMN2 splice variant enhancement. HEK293 SMN2-luciferase splicing reporter, luminescence, 30-36 h. Potency, µM (top dose mostly 46.1 µM), for inactives: at the highest dose activity change, positive = activation, most hits filed as activators. 210,000 compounds, 2.8% hits; further: % of control where 0% means no effect; nearly all actives have a fitted effect of over 55% in size
#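 HEK293 cells carry an SMN2 […]–luciferase reporter in which exon 7 inclusion puts luciferase in frame. Cells were plated 10-12 h before compound addition, then incubated 30-36 h at 37C. ONE-Glo luminescence was read; sodium butyrate at 4.5 mM final served as control.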
# NPC1 promoter act = activators of NPC1 promoter | Huh7 NPC1 promoter luciferase reporter, 24 h | Potency, µM (highest dose often 9.22 µM), inactives show top-dose activation, usual class: activators | 320,000 compounds, 2.4% hits; further: % of control where 0% means no effect; nearly all actives have a fitted effect of over 60% in size
#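 Luminescence from an NPC1 promoter-driven luciferase reporter in stably transfected Huh7 cells was measured after 24 h compound treatment at 37 °C, followed by 10 min ambient incubation with luciferase detection reagent.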
# Rab9 prom act = Rab9 promoter activation; Huh7 Rab9 promoter-luciferase reporter, luminescence, 24 h; Potency, µM (top dose mostly 9.22 µM), inactives show at the top dose activation, negative = inhibition, most hits filed as activators; 320,000 compounds, 2.8% hits; AID 485297; further: % of control where 0% means no effect; nearly all actives have a fitted effect of over 60% in size
#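 Luminescence read-out: Huh7 cells stably expressing Rab9-luciferase, treated 24 h with compound at 37 °C, then lysed with luciferase reagent for 10 min at ambient before reading.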
# Luc counter = counter-screen: inhibitors of Kinase-Glo firefly luciferase. 200,000 compounds, 0.28% hits. Q27757. Kinase-Glo luciferase, ATP luminescence, 8 min. AID 1379. Potency, µM (doses to about 38.3 µM), inactives show at the highest dose activity change, negative = inhibition, actives largely listed as inhibitors; further: on the % scale 0 is the no-effect control and ±100 the full control effect; nearly all actives have a fitted effect of over 60% in size
#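 Recombinant Kinase-Glo luciferase, 10 uM ATP (linear range), luciferin; imidazole pH 7.2 / KCl / MgCl2 / Tween / BSA buffer; 8 min RT; luminescence.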
# * = called active by the depositor; ? = inconclusive; · = no result given; [ ] = remark or other dose. Shown are actives, neighbours in structure and some others; about 7.3% of the full set was active somewhere. The call rests on the fitted dose curve; in most records, active means well fitted curve in the direction sought with a large enough effect; inconclusive means small, poorly fitted or top-dose-only effect, or another doubt; inactive means no such curve, though single readings can be large; an effect the other way counts as inactive or inconclusive. Potency means the concentration at half of the fitted maximal effect.
SMILES,FLuc modulator,SMN2 splice enh,NPC1 promoter act,Rab9 prom act,Luc counter
O=C(NCC1CCCO1)c1ccccc1 (stereo unspecified),-0.2%,1.6%,·,·,-2.7%
Cc1cnn(C(=O)c2cc(-c3ccccc3)nc3ccccc23)c1,16.9µM*,7.3%,1.7%,7.6%,-4.2%
N#Cc1c(NC(=O)c2ccc(-c3ccccc3[N+](=O)[O-])o2)sc2c1CCCC2,10.7µM*,-29.5%,-2.4%,13.9%,1.0%
COc1ccc(NC(=O)c2csc3c2CCCC3)cc1,3.01µM*,12.6µM*,2µM*,3.16µM*,0.7%
COc1ccc(/C=C2\COc3ccccc3C2=O)cc1OC,13.5µM*,-10.8%,0.3%,0.4%,2.9%
O=C(COc1ccccc1Cl)Nc1nc(-c2cccs2)cs1,16.9µM*,-3.0%,-1.8%,0.9%,6.5%
Cc1ccc2cc(C#N)c(SCC(=O)NCC3CCCO3)nc2c1 (stereo unspecified),2.7%,-1.3%,0.1%,-0.5%,-3.8%
COc1ccc(CCNC(=O)C2CCCN(c3nc4ccccc4s3)C2)cc1OC (stereo unspecified),-13.6%,·,11.5%,0.0%,·
CN(C)CCN(C)C(=O)c1ccc(-n2c(=O)c(=O)[nH]c3ccccc32)cc1,·,·,·,·,-1.7%
COc1ccc(-c2nnc(-c3ccc(OCC(C)C)cc3)o2)cc1,?,-14.7%,2.7%,4.2%,4.7%
COc1ccc(NC(=O)c2cc3cc(C)ccc3[nH]2)cc1,-0.7%,·,·,·,·
Cc1cc2nc(CS)[nH]c2cc1C,4.78µM*,·,7.7%,12.0%,·
COc1ccc(NC(=O)c2c(NCc3cccc(F)c3)sc3c2CCCC3)c(OC)c1,-10.7%,·,·,·,·
CCCc1cc(C(=O)Nc2ccccc2SC)no1,?,?,17.2%,?,-5.6%
CCCCCCNCC1OCc2ccccc2CO1,6.0%,-12.0%,1.5%,-7.1%,-0.3%
COc1cc(C)ccc1OCCOc1cc(C)ccc1Cl,13.5µM*,·,4.4%,-4.1%,-0.1%
C/C(=N\NC(=O)c1c(Cl)cnn1C)c1cccc(NC(=O)c2ccc(C)cc2)c1,2.39µM*,·,?,?,·
CCC(C)(C)NC(=O)CCCSc1nc2ccccc2s1,23.9µM*,?,?,?,-2.4%
c1cc(-c2nnc(-c3ccncc3)o2)ccn1,2.8%,4.6%,-1.1%,2.8%,1.7%
CCN(CC)S(=O)(=O)c1ccc(C(=O)Nc2nc3ccc(Cl)cc3s2)cc1,0.3%,·,·,·,·
O=C(/C=C/c1ccc(Cl)c(Cl)c1)N1CCc2ccccc21,?,7.08µM*,3.16µM*,2.82µM*,-0.5%
CCc1cccc(NC(=O)CSc2nncn3c2cc2sccc23)c1,-5.9%,·,·,·,·
O=C(C#Cc1ccccc1)Nc1ccccc1F,1.9µM*,·,?,?,·
O=C(Nc1ccon1)c1ccc(OC2CCCC2)cc1,3.01µM*,17.8µM*,2.51µM*,2µM*,-7.8%
CC(=O)Nc1ccc(NC(=O)c2cc(-c3ccc4c(c3)OCCO4)on2)cc1,0.338µM*,·,·,·,·
SMILES,FLuc modulator,SMN2 splice enh,NPC1 promoter act,Rab9 prom act,Luc counter
O=C(O)c1ccccc1Nc1ccc(OC(F)F)cc1,21.3µM*,15.7%,12.1%,16.8%,3.3%
COc1cc(/C=N/N2CCOCC2)ccc1OCc1ccc(Cl)cc1,10.7µM*,11.2µM*,-3.5%,17.2%,5.1%
O=C1NC(=Nc2ccc(O)cc2)S/C1=C/c1ccco1,-1.0%,28.9%,-19.2%,-12.4%,2.5%
CC(C)(C)c1csc(NC(=O)C2=COCCO2)n1,9.53µM*,·,3.16µM*,2.51µM*,·
CCn1nnnc1SCC(=O)Nc1ccc(OC)cc1,-3.4%,26.1%,7.4%,4.8%,2.3%
O=C(CNC(=O)c1ccc(Cl)cc1Cl)OCC(=O)c1ccc2c(c1)OCCO2,16.9µM*,-11.6%,2.1%,10.4%,-1.4%
O=C(O/N=C1/CCCc2occc21)c1ccc(Cl)cc1Cl,5.36µM*,·,-3.3%,-3.8%,·
O=C(COc1ccc2oc3c(c2c1)CCCC3)Nc1ccc(Br)cc1,-10.5%,-10.9%,·,·,·
CCOC(=O)c1cc(S(=O)(=O)NCc2ccccc2)[nH]n1,-12.9%,·,·,·,·
COC(=O)c1ccc(/C=C(\C#N)c2nc3ccccc3s2)cc1,?,-1.7%,5.6%,5.9%,-11.7%
